The panel holds about 83,000 compounds, 20% with a hit somewhere; the sample as a whole holds those more often.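 Cells were grown in 96-well plates and exposed to the test compound at a single concentration for 48 hours; results are reported as percent growth, with values below 10 considered active.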 Unmarked numbers belong to inactive results. Activity calls are given as the source filed them.

The text below walks through data of PubChem BioAssay (NCI).

Common to all, as to experiment: NCI-60 one-dose screen, 48 h (100 = growth as untreated, 0 = no growth, -100 = all killed)
Holding throughout (details): 10 µM unless noted

The test system of assay [1] is SR leukemia.
Assay [2] relates to RPMI-8226 leukemia.
The test system of assay [3] is OVCAR-8 ovarian.
In assay [4] the test system is OVCAR-5 ovarian.
Assay [5] deals with OVCAR-4 ovarian.
For assay [6], the system named is SK-OV-3 ovarian.
Assay [7] relates to IGROV1 ovarian.
Assay [8] has as its system OVCAR-3 ovarian.
Assay [9] concerns HS 578T breast.
Assay [10] has as its system NCI/ADR-RES ovarian.

For the compound `CCOC(=O)C/C(=C\c1ccccc1)C(C)=O`, the growth in assay [1] was 96.7%; in assay [2], 95%; in assay [3] it was 90.9%; in [4], 108%; in assay [5], 112%; in assay [6], 75.1%. For the same compound, the growth in [7] is 109%; in [8] it was 107%; in [9], 108%; in assay [10], 110%.

Turning to `Cc1cc(N2CCCC2)nc(N(CCNc2ccnc3cc(Cl)ccc23)Cc2ccco2)n1`, the growth in assay [1] is -14.9% (active); in [2], -42.3% (active); in assay [3], 57%; in [4], 25.3%; in assay [5], 38.6%; in [6], 65.5%. The growth in assay [7] was 4.93% (active); in assay [8] it was 13.8%; in assay [9], 62.1%; in [10], 18.4%.

Turning to `Cc1ccc(S(=O)(=O)Nc2ccc(-c3cc(-c4cccc(F)c4)c(C#N)c(=O)[nH]3)cc2)cc1`, the growth is 54.9% in [1]; 19.4% in assay [2]; 80.1% in [3]; 99.9% in assay [4]; 67% in assay [5]; 99.7% in [6]. The growth in assay [7] is 73.1%; in assay [8], 82.6%; in [9], 89.7%; in assay [10], 90.7%.

With `Cc1ccc(Sc2sc(-c3ccccc3)nc2[P+](c2ccccc2)(c2ccccc2)c2ccccc2)cc1`, the growth in assay [1] is -10.1% (active); in [2], -39.2% (active); in assay [3] it was 7.53% (active); in assay [4], 25.4%; in assay [5], 2.09% (active); in [6] it was -22.5% (active). For the same compound, the growth in assay [7] was -0.559% (active); in assay [8], -9.1% (active); in assay [9], -1.87% (active); in assay [10], -7.72% (active).

For the compound `O=C1c2ccccc2NC(c2cn(-c3ccccc3)nc2-c2cccs2)N1Cc1ccccc1` (stereo not given), the growth in assay [1] was 66.8%; in assay [2] it was 76.2%; in [3], 90.3%; in assay [4], 90%; in [5], 87.1%; in [6], 84%. Besides, the growth in assay [7] was 69.3%; in assay [8], 89.3%; in assay [9], 94.3%; in assay [10], 73.2%.

`Cc1cc(C)n(Cc2cc(C(C)(C)C)cc(C(C)(C)C)c2)c(=O)c1C#N`: the growth is 84% in [1]; 93.7% in [2]; 93.4% in assay [3]; 83.8% in [4]; 90.4% in assay [5]; 87% in [6]. For the same compound, the growth was 96.8% in assay [7], 106% in [8], 81.6% in assay [9] and 96.7% in assay [10].

As to `COc1ccc(/C=C2\N=C(c3ccccc3)N(c3cc(OC)c(OC)cc3C(=O)N3N=C(C)CC3=O)C2=O)cc1`, the growth is 92.1% in assay [1]; 47.7% in assay [2]; 89.4% in assay [3]; 103% in assay [4]; 101% in assay [5]; 99.3% in assay [6]. The growth is 99.8% in assay [7], 105% in [8], 91.7% in [9] and 78.6% in assay [10].

With `COc1ccc(-n2c(/C=C/c3ccc(O)c(OC)c3)cc(/C=C/c3ccc(O)c(OC)c3)nc2=O)cc1`, the growth in assay [1] is 14.2%; in [2], 21.4%; in [3], 66%; in assay [4], 112%; in assay [5], 62.5%; in [6], 62.3%. In addition, the growth in assay [7] was 63.5%; in assay [8], 41.4%; in [9], 62.5%; in [10], 84.3%.

As for `CCNCCCn1c2c(c3ccc([N+](=O)[O-])cc3c1=O)C(=O)c1cc(OC)cnc1-2`, the growth in [1] was 0% (active); in [2], -22% (active); in [3], -37% (active); in [4], 12.3%; in [5], 10.4%; in [6] it was -25.3% (active). Besides, the growth in assay [7] is -24.1% (active); in [8], -33.1% (active); in assay [9], 8.88% (active); in [10] it was -40.2% (active).

For `O=C(NC(Cc1cn(Cc2ccccc2)cn1)C(=O)O)OCC1c2ccccc2-c2ccccc21` (stereo not given), the growth in assay [1] is 85.1%; in assay [2] it was 114%; in [3] it was 103%; in assay [4], 105%; in [5], 106%; in [6] it was 109%. The growth in assay [7] was 105%; in assay [8], 105%; in assay [9], 98%; in assay [10], 104%.

For the compound `CN(C)c1ccc(C(=O)c2ccc(N(C)C)c(N)c2)cc1N`, the growth in [1] was 7.86% (active); in [2], 60.4%; in assay [3], 41.6%; in assay [4] it was 75.7%; in [5], 47%; in assay [6] it was 24.6%. In addition, the growth was 72.8% in [7], -31% (active) in [8], 7.6% (active) in assay [9] and -14% (active) in assay [10].

In the case of `Nc1nc(N)c2nc3c(nc2n1)CCCCCCCCCC3`, the growth was 32.2% in assay [1]; 85.6% in [2]; 39.9% in [3]; 69.4% in [4]; 61.9% in assay [5]; 78.9% in [6]. Further, the growth is 37.1% in assay [7], 81.9% in assay [8], 72.6% in assay [9] and 52.9% in assay [10].
